Laboratory results: the OligoGym collection

Molecular target: IBTK
Assay: pooled miR-30 sensor sort-seq; sequence = guide strand
Settings: shRNA
Note: reference of the scale not given here.

**Q.** How did the sensor-assay potency score (higher = more potent) turn out when TAGCATAGCAGCATTCTTCAGG was run?
**A.** The sensor-assay potency score (higher = more potent) was -0.0417.

**Q.** How did the sensor-assay potency score (higher = more potent) turn out when TTGAGCTTGATTACTTTTGTAA was run?
**A.** Its sensor-assay potency score (higher = more potent) is 0.24.

**Q.** Which sensor-assay potency score (higher = more potent) does the source give for TTGCACTATACATTGCTGCAAA here?
**A.** The sensor-assay potency score (higher = more potent) was -0.722.

**Q.** TAATACAACAGTATGATCCTTA was tested. Which sensor-assay potency score (higher = more potent) did it give?
**A.** Its sensor-assay potency score (higher = more potent) is 1.02.

**Q.** TAAACTGTAAACAAGACAGTTT was tested. Which sensor-assay potency score (higher = more potent) did it give?
**A.** The sensor-assay potency score (higher = more potent) was -0.0719.

**Q.** How did the sensor-assay potency score (higher = more potent) turn out when TCTTCTTGCACTGATAGTCTGC was run?
**A.** The sensor-assay potency score (higher = more potent) was -0.142.

**Q.** How did the sensor-assay potency score (higher = more potent) turn out when TAAGCCAATCTAACACTCCTTT was run?
**A.** The sensor-assay potency score (higher = more potent) was 0.0727.

**Q.** Which sensor-assay potency score (higher = more potent) does the source give for TTCTTGAACATAGTTTCCGAAT here?
**A.** The sensor-assay potency score (higher = more potent) was -1.25.

**Q.** Which sensor-assay potency score (higher = more potent) does the source give for TAAACAGCTTCTCTAGTCCATA here?
**A.** The sensor-assay potency score (higher = more potent) was -1.24.

**Q.** For TTTGCTTTCTTGAACATAGTTT, which sensor-assay potency score (higher = more potent) is on record?
**A.** Its sensor-assay potency score (higher = more potent) is -0.494.

**Q.** For TAACACAGACTGTAGCTCCATC, which sensor-assay potency score (higher = more potent) is on record?
**A.** The sensor-assay potency score (higher = more potent) was -0.515.

**Q.** For TTATCTTGAATATACAGACTAA, which sensor-assay potency score (higher = more potent) is on record?
**A.** Its sensor-assay potency score (higher = more potent) is -0.465.

Molecular target: ICAM4
Assay: as above
Settings: shRNA

**Q.** Which sensor-assay potency score (higher = more potent) does the source give for TGCACAGCCACGAACTCCGGGC here?
**A.** Its sensor-assay potency score (higher = more potent) is -1.29.

**Q.** TTGTAGGCGGTGATCCTGGAGG was tested. Which sensor-assay potency score (higher = more potent) did it give?
**A.** The sensor-assay potency score (higher = more potent) was -1.08.

**Q.** With TCGTAGGTCAAGGTCACGTTGG as the sequence, how does the sensor-assay potency score (higher = more potent) read?
**A.** Its sensor-assay potency score (higher = more potent) is -0.884.

**Q.** With TTGAGCTGCACTGACTTCCCCG as the sequence, how does the sensor-assay potency score (higher = more potent) read?
**A.** The sensor-assay potency score (higher = more potent) was 0.304.

**Q.** TATTCCTCTTTTTCTCGCTCAG was tested. Which sensor-assay potency score (higher = more potent) did it give?
**A.** Its sensor-assay potency score (higher = more potent) is -0.694.

**Q.** How did the sensor-assay potency score (higher = more potent) turn out when TAGGCGGTGATCCTGGAGGTGG was run?
**A.** The sensor-assay potency score (higher = more potent) was -1.35.

**Q.** How did the sensor-assay potency score (higher = more potent) turn out when TTCATAGCTAGGCACTTGCATA was run?
**A.** Its sensor-assay potency score (higher = more potent) is -1.17.
